Source: PubChem (several laboratories)
Arbovirus anti: antivirals against arbovirus infection, primary screen, cell-based, full library, 10K replicate subset | arbovirus infection cell-based antiviral screen | inhibition, % at 10 µM | hit rate 0.37% among 200,000; in the data active means inhibition above about 30%
DTT redox prof: compounds producing H2O2 with reducing agent – biochemical, NIH compound library profiling, artefact control for MLSCN library redox annotation, primary screen. DTT-dependent redox cycling H2O2, phenol red/HRP absorbance; 100% = 100 µM peroxide control, 0% = buffer. activation, % at 10 µM. hit rate 0.03% among 200,000;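 active means activation of at least 50% relative to the plate's high and low controls in the primary single-dose screen; inactive means activation below 50%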;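 further: compound incubated with DTT at 0.8 mM final as the reducing agent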
HMGR II inh: inhibitors of E. faecalis class II HMGR, primary screen, biochemical, Enterococcus faecalis | HMG-CoA reductase (Enterococcus faecalis, mvaE) | purified E. faecalis HMGR, NADPH absorbance 340 nm kinetic | inhibition, % at 10 µM | hit rate 0.41% among 190,000;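 active means inhibition above a set limit, the median over all tested compounds plus 3 SD, cut at about 9.5% in these data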;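 further: enzyme runs in reverse so mevalonate oxidation gives rising NADPH absorbance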
Autophagy mod: autophagy modulators in MEF cells, primary screen, imaging, high-content, MEF GFP-LC3. MEF GFP-LC3 puncta imaging; test concentration mostly 10 µM. calls only at 10 µM (by protocol). hit rate 0.98% among 190,000. AID 463193, 2010;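 active means percentage of spot-positive cells more than 3 SD above its plate mean, without a fluorescence outlier flag or 80% toxicity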
Ins promoter up: insulin promoter activators in MIN6 cells, imaging, high-content screening, mouse beta cells | z-score at 5 µM | MIN6 insulin promoter-GFP reporter; stronger effect = higher value | hit rate 0.3% among 190,000;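 active means z-score above 3 at 5 µM with at least 500 cells counted in the well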
p47phox inh: p47phox/p22phox peptide binding inhibitors, primary screen, biochemical, uHTS, NADPH oxidase regulatory subunit; AID 1274, 2008; hit rate 0.53% among 220,000; Neutrophil cytosol factor 1 (Homo sapiens), P14598; inhibition, % at 24.7 µM; fluorescence polarization, 2 h;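 active means inhibition above about 30%, limit read from the data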
Target sequence (P14598 whole entry, looked up): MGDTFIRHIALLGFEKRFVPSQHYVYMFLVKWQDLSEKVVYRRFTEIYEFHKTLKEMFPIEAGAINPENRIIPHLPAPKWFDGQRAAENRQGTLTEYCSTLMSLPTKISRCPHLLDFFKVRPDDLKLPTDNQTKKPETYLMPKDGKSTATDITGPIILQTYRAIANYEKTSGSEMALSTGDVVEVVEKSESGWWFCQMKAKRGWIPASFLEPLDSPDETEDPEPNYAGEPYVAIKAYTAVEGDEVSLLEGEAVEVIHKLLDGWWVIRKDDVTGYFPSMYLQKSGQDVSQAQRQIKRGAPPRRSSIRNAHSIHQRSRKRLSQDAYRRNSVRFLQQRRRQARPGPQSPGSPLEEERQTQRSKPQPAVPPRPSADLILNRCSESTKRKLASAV
Large screens that a line does not name were inactive; ! = not active in a repeat. The list is not random: actives were taken first. Their share in the collection is about 2.2%.

COc1ccc(NC(=O)CC23CC4CC(C2)CC(n2nnc(C)n2)(C4)C3)cc1	none
COc1ccc(/C=C/C(=O)NC(=S)NNC(=O)c2ccco2)cc1OC	none (no result: Arbovirus anti, DTT redox prof, HMGR II inh, Autophagy mod)
CCCn1c(SCC(=O)N2CCN(c3ccccc3)CC2)nc2ccccc2c1=O	none
CC(=O)c1cccc(NC(=O)/C=C/c2ccc([N+](=O)[O-])s2)c1	Ins promoter up inconclusive
Cc1ccc(N2CC(C(=O)Nc3nccs3)CC2=O)cc1Cl (centres undefined)	Autophagy mod active (no result: Ins promoter up)
O=Nc1c(O)n(Cc2ccc(Cl)cc2)c2ccccc12	Ins promoter up 3.05
COc1cc(/C=C2\SC(=O)N(c3cccc(Cl)c3)C2=O)cc([N+](=O)[O-])c1O	none
Cc1ccccc1-n1nc(C(=O)c2cccs2)cc(-c2nc3ccccc3[nH]2)c1=N	Autophagy mod active
C/C(=N/NS(=O)(=O)c1ccc(Cl)cc1)c1cccc(NC(=O)c2ccc(Cl)cc2Cl)c1	p47phox inh 30.8 (no result: Ins promoter up)
COc1cccc(CN2CCN(Cc3ccc4c(NC(C)=O)cccc4n3)CC2CCO)c1 (centres undefined)	none (no result: Ins promoter up)
Cc1cc(C)cc(NC(=O)/C=C/c2ccc([N+](=O)[O-])s2)c1	Ins promoter up 5.99
O=c1[nH]n2c(=O)c3c([nH]c2c1N=Nc1cccc(Cl)c1)CCC3	Arbovirus anti 34.5
COc1ccc(-n2c(SCC(=O)N3CCCC3)nc3c([nH]c4ccccc43)c2=O)cc1	none (no result: DTT redox prof, HMGR II inh, Autophagy mod, Ins promoter up, p47phox inh)
CN1CCN(CCCNC(=O)c2cc3c(-c4ccc(Cl)cc4)nn(C)c3s2)CC1	Autophagy mod active
CC(C)(C)c1ccc(C(=O)NC(=S)NCC2CCCO2)cc1 (centres undefined)	Arbovirus anti 40.4
O=C(Nc1ccc(Cl)cc1)c1cccs1	none
CCOc1ccc(C2C(C#N)=C(N)N3C(=C2C#N)Sc2ccccc23)cc1 (centres undefined)	none (no result: Arbovirus anti, DTT redox prof, HMGR II inh, Autophagy mod, p47phox inh)
CCOc1ccc(CN2CCN(CC(O)Cn3c4ccccc4c4ccccc43)CC2)cc1 (centres undefined)	Autophagy mod active
NC(CO)(CO)COCc1ccccc1	none
COC(=O)C1=C(NC(=O)c2ccccc2C)CCS1	Autophagy mod active
COc1ccc2nc(/N=C\N(C)C)sc2c1	none
CCOc1ccc2nc(COC(=O)c3cccs3)c(C(C)=O)[n+]([O-])c2c1	none (no result: Arbovirus anti, DTT redox prof, HMGR II inh, Autophagy mod)
CC1=Nc2ccccc2/C1=C/c1sc(=N)n(-c2nccs2)c1O	Autophagy mod active
COC(=O)C1=C(C)N(Cc2ccco2)C(=O)/C1=C\c1ccc([N+](=O)[O-])cc1	HMGR II inh 10
CCc1cccc(NS(=O)(=O)c2ccc3c(c2)oc(=O)n3C)c1	p47phox inh 40.4
Cc1ccc(Cn2c(O)c(N=O)c3ccccc32)cc1	none
C/C(=N\NC(=S)NC1CCCCC1)c1ccc(C#N)cc1	Autophagy mod active
CC1CC(C)CN(C(=O)CNS(=O)(=O)c2ccc(Br)s2)C1 (centres undefined)	none
c1ccc(-c2cc(-c3nnc4n3N=C(c3ccc5ccccc5c3)CS4)[nH]n2)cc1	p47phox inh 45.2
CC(C)C(c1nnnn1C1CCCC1)N1CCOCC1 (centres undefined)	Ins promoter up 3
COC(=O)c1ccccc1NC(=O)c1ccc(COc2ccc(C)c(C)c2)o1	Arbovirus anti 48.0
COc1cccc2sc(NN)nc12	Arbovirus anti 37 (no result: Ins promoter up)
Cc1csc(SCC(=O)Nc2cccc3nsnc23)n1	p47phox inh 143.6
Cc1ccc2c(c1)c1c3n2CCCNC3CCC1 (centres undefined)	Ins promoter up inconclusive
Cc1ccccc1C(=O)Nc1ccc2c(C#N)c3nc4ccccc4nc3n2c1	p47phox inh 34
CC1(C)C(=O)NCCN1C(=O)CCC(=O)O	none
O=C(NCCO)c1ccc(CSc2nc3ccccc3[nH]2)cc1	none (no result: Ins promoter up)
c1ccc2[nH]c(-c3ccncc3)nc2c1	p47phox inh 30.3!
CCOC(=O)CCSc1nc(C)cc(C(F)(F)F)c1C#N	Autophagy mod active
CCN(CC)c1ccc(/C=N/Nc2nc3ccccc3[nH]2)cc1	Autophagy mod active
COC(=O)c1cc2c(cc1N)OCCO2	none
O=C(c1ccco1)N1C(=O)c2cccc3cccc1c23	p47phox inh 150.2 (no result: Ins promoter up)
O=C(O)C[C@@H](O)C(=O)O	none (no result: Ins promoter up)
c1ccc(CN(CC2=NCCN2)c2ccccc2)cc1	none (no result: Ins promoter up)
Cc1ccccc1NC(=O)/C=C/c1ccc([N+](=O)[O-])s1	Autophagy mod active, Ins promoter up inconclusive
COC(=O)C1=C(Nc2ccc(C)cc2)C=C(C)C(C(=O)OC)C1c1ccc(OC)cc1 (centres undefined)	Autophagy mod active (no result: Ins promoter up)
Cn1c(/C(C#N)=N/O)nc2ccccc21	HMGR II inh 10.9 (no result: Ins promoter up)
Cc1cc(=O)[nH]c(SCC(=O)N(CCC#N)c2ccccc2)c1C#N	none
COc1ccc(NC(=O)C2C3CC/C=C\CCC32)cc1 (centres undefined)	none (no result: Arbovirus anti, DTT redox prof, HMGR II inh, Autophagy mod)
O=C(CSc1nc2ccccc2c(=O)n1CCCN1CCOCC1)N1CCN(c2ccccc2)CC1	Autophagy mod active
COc1cccc(-c2csc(/C(C#N)=C/Nc3cc4oc5ccccc5c4cc3OC)n2)c1	none (no result: Ins promoter up)
COc1ccc(-c2nc(NC(=O)c3ccc(OCC(=O)N4CCOCC4)c(OC)c3)sc2C)cc1	Arbovirus anti 45
Cc1ccc(NC(=O)COC(=O)C2CC2(Cl)Cl)cc1C (centres undefined)	none
C/C(=N\NC(=O)c1cccc(S(=O)(=O)N2CCCC2)c1)c1cccs1	none
CC(C)NC(=O)CCCc1c[nH]c2ccccc12	none
CC(=O)Nc1ccc2nc(NC(=O)COc3cccc(C)c3)sc2c1	none (no result: Ins promoter up)
C#CCOCCOCCOCCNc1nc(N2CCN(C(=O)[C@H](Cc3cc4ccccc4[nH]3)n3cc([C@@H](N)C(C)CC)nn3)CC2)nc(N2CCN(C(=O)[C@H](Cc3cc4ccccc4[nH]3)n3cc([C@@H](N)Cc4ccc(O)cc4)nn3)CC2)n1 (some centres undefined)	p47phox inh 79
O=C(CCc1ccccc1)c1nnc(-c2ccccc2)o1	none
CC(C)Oc1ccc(-c2nn(-c3ccccc3)cc2/C=c2\sc3ncnn3c2=O)cc1	Arbovirus anti 33.8
O=C(N=Nc1c(O)n(Cc2ccccc2)c2ccccc12)c1cc2ccccc2cc1O	p47phox inh 40.3
CCN=C1SC(CC(=O)NCc2ccccc2)C(=O)N1CC (centres undefined)	none
COC(=O)C1=C(C)Nc2c(c(=O)n(C)c(=O)n2C)C1c1cccnc1 (centres undefined)	HMGR II inh 13.4
Cc1ccc(OCC(=O)N/N=C/c2cc([N+](=O)[O-])ccc2N2CCCCC2)cc1	Autophagy mod active
